Beta apoptosis: inhibitors of cytokine-induced beta cell apoptosis, primary screen, luminescence; INS-1E cytokine-induced death, ATP luminescence, 48 h; percent of positive-control rescue, neutral wells zero; protection from apoptosis, % (test concentration not listed); 300,000 tested, 0.8% active; AID 435005, 2010;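 active = Every replicate reaches about 75%, or at least half do and their mean reaches it too, limit read from the data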;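 note: higher means more ATP so stronger rescue from cytokine killing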
Mdm2-MdmX inh: inhibitors of human Mdm2-MdmX association, primary screen, cell-based, luminescence, split luciferase, SaOS-2, uHTS; AID 485346, 2010; SaOS-2 split-luciferase Mdm2/MdmX complementation; Protein Mdm4 (Homo sapiens) + E3 ubiquitin-protein ligase Mdm2 (Homo sapiens), …; 330,000 tested, 3% active; inhibition, % at 8 µM;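 active = inhibition of at least 50% at 8 µM in the primary screen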
Calb FLC: C. albicans growth inhibition with fluconazole, primary screen, CaCi-2 strain, Alamar Blue fluorescence. growth inhibition, % (no concentration beside the values). 300,000 tested, 0.57% active. AID 1979, 2009. C. albicans CaCi-2 (fluconazole-resistant clinical isolate) + fluconazole, 48 h;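 active = growth inhibition above about 58% in most replicates, limit read from the data, passing the limit was not always enough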;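 note: all wells also contain fluconazole at 8 µg/ml as a sub-toxic cotreatment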
CSC inhib: cancer stem cell viability inhibitors, primary screen, luminescence; 300,000 tested, 1.1% active; inhibition, % at 7.5 µM; cancer stem cell-like cells viability; in the data active = inhibition above about 75%; tested in HMLE shEcad cells
PP1 counter: PP1-alpha phosphatase inhibitors, primary screen, counter-screen for PP5 inhibitor project, biochemical, fluorescence, OMFP substrate, single point. 320,000 tested, 0.9% active. purified PP1alpha. Serine/threonine-protein phosphatase PP1-alpha catalytic subunit (Homo sapiens), P62136. inhibition, % at 6.7 µM;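 active = inhibition above the mean inhibition of all tested compounds plus 3 SD, computed separately for each screening campaign, cut at about 15% in these data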
Target sequence (P62136 whole entry, looked up): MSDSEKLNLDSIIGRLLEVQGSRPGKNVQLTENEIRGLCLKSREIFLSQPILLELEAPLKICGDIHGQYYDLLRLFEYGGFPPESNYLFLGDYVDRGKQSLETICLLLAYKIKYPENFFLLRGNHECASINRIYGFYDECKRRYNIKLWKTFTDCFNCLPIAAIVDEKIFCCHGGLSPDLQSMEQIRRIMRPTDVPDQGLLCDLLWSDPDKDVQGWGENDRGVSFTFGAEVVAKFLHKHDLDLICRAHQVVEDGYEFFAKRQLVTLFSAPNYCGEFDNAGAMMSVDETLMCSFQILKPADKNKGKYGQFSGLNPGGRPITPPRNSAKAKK
PP5 inh: PP5 phosphatase inhibitors, primary screen, biochemical, fluorescence; Serine/threonine-protein phosphatase 5 (Homo sapiens), P53041; purified PP5c, OMFP substrate fluorescence; inhibition, % at 6.7 µM; 320,000 tested, 0.18% active; AID 1987, 2009;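 active = inhibition above the campaign's mean inhibition across all tested compounds plus 3 SD, cut at about 9.5% in these data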
Hits are given with their value; – = inactive; ? = inconclusive; · = no result shown. Rows were chosen to be rich in hits. Some 4.9% of all compounds tested hit in one or more screens of this group.

SMILES	Beta apoptosis	Mdm2-MdmX inh	Calb FLC	CSC inhib	PP1 counter	PP5 inh
O=C(C[C@@H]1C/C=C\C[C@@H](Cc2ccc(F)cc2)C(=O)OC[C@@H]2CCCN2C1=O)NCCO	·	–	·	·	·	·
CCSc1nc(-c2ccc(OC)cc2)cc(-c2ccccc2)c1C#N	–	–	–	–	–	–
CN1CCN(Cc2c(O)ccc3occ(C(=O)c4ccccc4)c23)CC1	–	–	–	–	–	–
CCN(CC)C(=O)CNC(=O)c1nn(-c2ccc(OC)c(Cl)c2)c(=O)c2ccccc12	–	–	–	–	–	–
COc1ccc(O)c(/C=N/NC(=S)Nc2cccnc2)c1	76	–	–	–	–	–
Cc1cc(C)cc(NS(=O)(=O)c2ccc3c(c2)c(=O)n(C)c(=O)n3C)c1	–	–	–	102	–	–
O=S(=O)(Nc1ccc(-c2csc(-c3ccccc3)n2)cc1)c1ccccc1	–	–	–	148	–	–
COc1ccc(-c2cc(=O)oc3cc(OCC(=O)N4C[C@H]5C[C@@H](C4)c4cccc(=O)n4C5)ccc23)cc1	–	–	–	–	–	–
CCC1(c2ccccc2)NC(=O)N(CC(=O)NCc2ccc(OC)cc2)C1=O (configuration not stated)	·	–	–	–	–	–
CC(=O)c1ccc(NC(=O)CN2C(=O)COc3ccc(S(=O)(=O)N4CCCC4)cc32)cc1	–	–	–	–	–	–
Cc1ccc(NC(=O)Nc2ccc3c(c2)OCO3)c(Br)c1	–	–	–	–	17	–
COC(=O)c1cccc(NC(=O)/C(=C\c2ccccc2)NC(=O)c2ccccc2Cl)c1	–	–	–	–	–	–
Cc1ccc(NC(=S)c2nc3ccccc3[nH]2)c(C)c1	–	–	–	–	–	–
O=C(N/N=C/c1cc(Cl)cc([N+](=O)[O-])c1O)NC12CC3CC(CC(C3)C1)C2	–	–	–	82	–	–
FC(F)(F)c1cc(-c2ccccn2)nc2cc(-c3ccccc3)nn12	–	–	–	–	–	–
CC(C)(C)c1cc(CSC(=S)NC2CCS(=O)(=O)C2)c(Br)c(C(C)(C)C)c1 (configuration not stated)	–	–	–	97	–	–
Cc1ccc(NC(=S)N(Cc2ccco2)C2CCN(C(C)C)CC2)cc1	–	–	–	–	–	–
Cc1[nH]n(-c2ccc(F)cc2)c(=O)c1C=Nc1ccc(S(=O)(=O)N(C)C)cc1	–	–	–	–	–	–
CCCCn1c(C2CCCCC2)nc2cc3[nH]c(=O)c(C(C)C)nc3cc21	·	–	–	81	–	–
COc1cccc(C(=O)NC(=S)Nc2ccccc2N2CCCC2)c1	–	–	–	–	–	–
Cc1ccc(O)c(/C=N/NC(=O)c2[nH]ncc2Br)c1	84	–	–	–	–	–
CC(C)(C)c1ccc(-n2ncc3c2CCCC3NC(=O)C2(C(N)=O)CC2)cc1 (configuration not stated)	78	–	–	–	–	–
Cc1cc(C)n(-c2nc(NC(C)(C)C)nc(NC(C)(C)C)n2)n1	?	–	–	–	–	–
Cc1cccc2cc(-c3ccccc3)c(-c3ccccc3)c[n+]12	99	·	–	–	–	–
CCCN(CC1CC1)c1nc(C)nc(Nc2c(Cl)cc(Cl)cc2Cl)c1Cl	·	–	–	86.2	–	–
SMILES	Beta apoptosis	Mdm2-MdmX inh	Calb FLC	CSC inhib	PP1 counter	PP5 inh
Cc1cc(C)n(CC(=O)N2CCCC(N3CCN(c4ccc(F)cc4)CC3)C2)n1 (configuration not stated)	–	–	–	–	–	–
Cc1ccc(C)c(SCC(=O)Nc2cccnc2Cl)c1	–	–	123	·	–	–
Cc1ccc(-c2c[n+](CC(=O)N3c4ccccc4Sc4ccccc43)c3n2CCC3)cc1	·	–	109	–	–	–
CC(=O)c1cc2c(cc1NS(=O)(=O)c1ccccc1C)OCO2	·	–	–	–	–	–
C=CCNC(=S)NNc1nc2c(c(=O)[nH]1)C1(CCCC1)Cc1ccccc1-2	–	–	?	–	–	–
CC1CCCCC1NC(=O)CCCn1c(=S)[nH]c2ccsc2c1=O (configuration not stated)	–	–	–	–	–	–
COc1ccc(-c2sc3cc(OC)c(OC)cc3c2C#CC(C)(C)O)cc1	–	–	·	–	–	–
O=[N+]([O-])c1cc(Cl)ccc1Oc1ccc(-c2nnco2)cc1	–	–	–	–	–	–
O=C(COc1cccnc1[N+](=O)[O-])Nc1c(Cl)cccc1Cl	–	–	·	–	·	·
CC(=O)Nc1cccc2c1C(=O)N(c1ccccc1OC(C)=O)C2=O	–	–	–	–	–	–
COc1ccc(NC(=O)c2c(N)no[n+]2[O-])cc1	–	–	101	103	–	–
CN(C)C(CNS(=O)(=O)c1ccc2ccccc2c1)c1ccccc1 (configuration not stated)	–	–	–	81.6	–	–
Cc1ccc(C[n+]2cc(-c3ccc(Cl)cc3)n3c2CCC3)cc1	–	–	–	–	–	–
COc1cc(/C=N/N=C(/N)c2nonc2N)cc(Br)c1OCc1ccccc1C	–	–	–	–	–	–
O=C(Nc1cccc(S(=O)(=O)Nc2ccc(Cl)cc2)c1)c1cc2c(s1)CCCC2	–	–	–	117.4	–	–
Fc1ccccc1COc1ccc(-c2nnn(Cc3ccccc3F)n2)cc1	–	–	–	81	–	–
O=C1/C(=C/c2cccnc2)CCC/C1=C\c1cccnc1	100.3	·	·	103.2	–	–
O=C1C(=O)N(C/C=C/c2ccccc2)c2ccccc21	–	–	–	–	17	–
O=C(Nc1nnc(SCc2ccc(Cl)cc2)s1)C1CC(=O)N(Cc2ccccc2)C1 (configuration not stated)	–	–	?	·	–	–
O=C(NNc1ccc(O)cc1)c1ccc(Br)cc1	–	–	95	–	–	–
COc1cccc(C(=O)NNC(=O)C(=O)Nc2ccc(C)c(Cl)c2)c1	–	–	–	·	16	–
CC(=O)Nc1ccc(C(=O)NNS(=O)(=O)c2ccc(C)cc2)cc1	·	–	–	–	–	–
O=S(=O)(NCC(c1ccco1)N1CCN(c2ccc(F)cc2)CC1)c1ccc2c(c1)OCCO2 (configuration not stated)	–	–	114	·	–	–
CN(C)C(CNc1ccc([N+](=O)[O-])cc1C#N)c1ccccc1 (configuration not stated)	–	–	–	–	–	–
O=C(Nc1ccccc1)c1ccc(NC(=O)C2CC2)cc1	–	–	–	–	–	–
Cc1cccc2c(C(=O)N3CCN(c4ccccn4)CC3)cc(-c3cccc(Br)c3)nc12	112	–	–	–	15	–
O=S(=O)(NCC1CCCO1)c1ccc(S(=O)(=O)N(Cc2ccc(F)cc2)Cc2ccccn2)cc1 (configuration not stated)	–	–	–	–	–	–
